Laboratory results published in PubChem BioAssay (EPA / NIEHS).
“And” between values parts separate entries of the source, which are not always exact repeats. Equal values may be shown once. More than one record can exist for a structure, and the calls need not agree. The source made the active and inactive calls. Rule for the calls: active = hit-call score of the fitted dose curve at least 0.9, where 1 is the maximum; inactive = score below 0.9.

Legend:
[1] = APR_HepG2_CellCycleArrest_24hr: Apredica 24-hour HepG2 Assay for Cell Cycle Arrest (AID 2282905); settings: imaging, actives raise or lower the signal;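 note: cell cycle arrest scored as ratio of 2N to 4N nuclear DNA content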
In short: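 Compounds (0.39 to 200 uM, final DMSO 0.5% v/v) are applied to HepG2 cells for 24 hours; cells are then fixed, permeabilized and nuclei labeled with Hoechst 33342. Automated imaging measures DNA content, and activity is fitted in both directions against DMSO.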

[2] = APR_HepG2_StressKinase_1hr: Apredica 1-hour HepG2 Assay for Stress Kinase (AID 2282906); settings: HepG2 stress kinase (phospho-c-Jun) imaging, actives raise or lower the signal
In short: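 High-content imaging of phospho-c-Jun immunostaining (with Hoechst nuclear identification) after a 1 h exposure of HepG2 cells to 10 concentrations from 0.39 to 200 uM, final DMSO 0.5%. Fitted bidirectionally against DMSO.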

[3] = APR_HepG2_NuclearSize_24hr: Apredica 24-hour HepG2 Assay for Nuclear Size (AID 2282907); settings: high-content imaging, actives raise or lower the signal
In short: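 Nuclear size is measured by fluorescence high-content imaging of Hoechst-labelled HepG2 nuclei after 24 hr of treatment (0.39–200 uM, 0.5% DMSO). Cells are fixed in 3.7% formaldehyde before staining, and DMSO serves as the baseline for bidirectional curve fitting.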

[4] = APR_HepG2_CellLoss_24hr: Apredica 24-hour HepG2 Assay for Cell Loss (AID 2282908); settings: high-content imaging;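 for AC50: fit in both directions so a hit may be cell loss or gain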
In short: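 Nuclear count serves as the viability measure: treated cells are fixed, permeabilized and labelled with Hoechst 33342, and six images per well are analysed to identify valid nuclei. Doses span 0.39–200 uM, and activity in either direction is scored against DMSO.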

[5] = APR_HepG2_MicrotubuleCSK_24hr: Apredica 24-hour HepG2 Assay for Microtubule CSK Stabilty (AID 2282909); settings: HepG2 microtubule cytoskeleton imaging, actives raise or lower the signal
In short: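 Compounds were applied to HepG2 cells for 24 hours across 0.39–200 uM in duplicate, with final DMSO at 0.5% v/v. Fixed, permeabilized cells were labeled for alpha-tubulin and nuclei, and tubulin fluorescence was quantified by imaging, fitted bidirectionally against DMSO.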

[6] = APR_HepG2_MitoticArrest_24hr: Apredica 24-hour HepG2 Assay for Mitotic Arrest (AID 2282910); settings: high-content imaging, actives raise or lower the signal
In short: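 Treatment lasted 24 hr in the human HepG2 line at 0.39–200 uM, solvent held at 0.5% DMSO. Fixed cells were stained with Hoechst 33342 and anti-phospho-histone H3, imaged at 20x, and analysed by gain- or loss-of-signal fitting against DMSO.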

[7] = APR_HepG2_MitoMembPot_24hr: Apredica 24-hour HepG2 Assay for Mitochondrial Membrane Potential (AID 2282911); settings: imaging, actives raise or lower the signal
In short: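 Mitochondrial membrane potential imaged via MitoTracker Red CMXRos (250 nM, 30 min pre-fixation) in fixed HepG2 cells with Hoechst nuclear identification. Ten concentrations 0.39–200 uM, 24 h treatment, 0.5% DMSO; CCCP as positive control.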

[8] = APR_HepG2_p53Act_24hr: Apredica 24-hour HepG2 Assay for p53 Activation (AID 2282913); settings: high-content imaging, actives raise or lower the signal;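 note: p53 protein immunofluorescence averaged per cell in HepG2 with Hoechst nuclei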
In short: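 Fluorescence imaging of formaldehyde-fixed HepG2 cells labelled for p53 and with Hoechst, 24 h after dosing (0.39–200 uM, duplicate wells, 0.5% v/v DMSO). Signal fitted in both directions relative to DMSO.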

[9] = APR_HepG2_CellCycleArrest_72hr: Apredica 72-hour HepG2 Assay for Cell Cycle Arrest (AID 2282914); settings: high-content imaging, actives raise or lower the signal
In short: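 Read-out: nuclear DNA content from Hoechst 33342 high-content imaging (20x, six fields/well) after 3.7% formaldehyde fixation, fitted bidirectionally against DMSO. Treatment was 72 h in HepG2, ten concentrations 0.39–200 uM, duplicate, 0.5% DMSO.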

[10] = APR_HepG2_CellLoss_72hr: Apredica 72-hour HepG2 Assay for Cell Loss (AID 2282915); settings: high-content imaging
In short: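 HepG2 cells were exposed for 72 hr to compounds at 0.39–200 uM (ten concentrations, duplicate) in 0.5% v/v final DMSO. Nuclei were stained with Hoechst 33342 after 3.7% formaldehyde fixation, imaged at 20x, and counted; fits bidirectional versus DMSO.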

[11] = APR_HepG2_P-H2AX_72hr: Apredica 72-hour HepG2 Assay for H2AX Phosphorylation (AID 2282916); settings: imaging, actives raise or lower the signal;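 note: phospho-histone H2A.x immunostain intensity per cell marking DNA damage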
In short: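 Human hepatoma HepG2 cells are dosed across ten concentrations (0.39 to 200 uM, 0.5% v/v DMSO) and incubated 72 hr. Phospho-histone H2A.x is then detected by antibody staining alongside c-Jun and Hoechst, and quantified by automated fluorescence imaging.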

[12] = APR_HepG2_MitoMembPot_72hr: Apredica 72-hour HepG2 Assay for Mitochondrial Membrane Potential (AID 2282917); settings: imaging, actives raise or lower the signal
In short: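 HepG2 cells exposed 72 h to compounds at 0.39–200 uM (0.5% v/v DMSO, duplicates); MitoTracker Red CMXRos 250 nM loaded 30 min before 3.7% formaldehyde fixation, imaged by HCS fluorescence. Bidirectional fit versus DMSO.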

[13] = APR_HepG2_MitoticArrest_72hr: Apredica 72-hour HepG2 Assay for Mitotic Arrest (AID 2282918); settings: high-content imaging, actives raise or lower the signal
In short: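 High-content imaging of fixed human HepG2 cells after 72 h compound exposure (0.39–200 uM, duplicates, 0.5% DMSO); mitotic arrest scored from phospho-histone H3 and nuclear Hoechst staining relative to DMSO.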

[14] = APR_HepG2_P-H2AX_24hr: Apredica 24-hour HepG2 Assay for H2AX Phosphorylation (AID 2282920); settings: high-content imaging, actives raise or lower the signal
In short: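 High-content imaging of phospho-histone H2A.x immunofluorescence, nuclei counterstained with Hoechst 33342, in fixed HepG2 cells. Compounds ran 0.39–200 uM in duplicate for 24 h, final DMSO 0.5%. Signal change fitted both directions against DMSO.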

[15] = APR_HepG2_StressKinase_72hr: Apredica 72-hour HepG2 Assay for Stress Kinase (AID 2282921); settings: HepG2 stress kinase (phospho-c-Jun) imaging, actives raise or lower the signal
In short: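 After a 72 h compound treatment spanning 0.39 to 200 uM, formaldehyde-fixed cells are labelled for phosphorylated c-Jun and nuclei, imaged by automated fluorescence microscopy, and activity is fitted in both directions relative to DMSO controls.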

[16] = APR_HepG2_StressKinase_24hr: Apredica 24-hour HepG2 Assay for Stress Kinase (AID 2282922); settings: HepG2 stress kinase (phospho-c-Jun) imaging, actives raise or lower the signal
In short: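 After 24 hr compound treatment (up to 200 uM, final DMSO 0.5% v/v), HepG2 cells are fixed and multiplex-labeled; phospho-c-Jun intensity is captured by high-content fluorescence imaging and analyzed relative to DMSO.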

[17] = APR_HepG2_p53Act_72hr: Apredica 72-hour HepG2 Assay for p53 Activation (AID 2282923); settings: high-content imaging, actives raise or lower the signal;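 note: average cellular p53 protein immunofluorescence intensity in HepG2 cells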
In short: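 Imaging-based endpoint: after 72 hr compound exposure (up to 200 uM, 0.5% DMSO), fixed and permeabilized monolayers were labelled with anti-p53 antibody and imaged; signal change in either direction was fitted relative to DMSO controls.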

[18] = APR_HepG2_MitoMass_72hr: Apredica 72-hour HepG2 Assay for Mitochondrial Mass (AID 2282924); settings: high-content imaging, actives raise or lower the signal;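 note: MitoTracker Red CMXRos stain intensity per cell imaged as mitochondrial mass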
In short: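 Steps: treat HepG2 72 hr (0.39–200 uM, duplicate wells); load MitoTracker Red CMXRos, 250 nM, 30 min; fix with 3.7% formaldehyde, permeabilise with 0.5% Triton X-100; capture images, nuclei via Hoechst 33342; fit bidirectionally against DMSO.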

[19] = APR_HepG2_MitoMass_24hr: Apredica 24-hour HepG2 Assay for Mitochondrial Mass (AID 2282912); settings: high-content imaging, actives raise or lower the signal
In short: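 After 24 hr of treatment at 0.39 to 200 uM, HepG2 cells take up 250 nM MitoTracker Red CMXRos for 30 min and are then fixed with 3.7% formaldehyde. Per-well images are quantified, and any change in either direction is scored against solvent.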

[20] = APR_HepG2_MicrotubuleCSK_72hr: Apredica 72-hour HepG2 Assay for Microtubule CSK Stabilty (AID 2282919); settings: HepG2 microtubule cytoskeleton, high-content imaging, actives raise or lower the signal
In short: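 Ten-point dosing (0.39–200 uM, 0.5% DMSO) of HepG2 for 72 hr, with taxol as the cytoskeletal positive control. The cells were formaldehyde-fixed and then stained with alpha-tubulin/Cy5 and Hoechst. Imaging at 20x used a −2 um Z offset for tubulin.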

Measured: AC50

CCOC(=O)CC(SP(=S)(OC)OC)C(=O)OCC (configuration not stated)
active: [10] 109 µM
not listed: [19] | [20]
inactive: all other assays above

COC(=O)C(C)Oc1ccc(Oc2ccc(Cl)cc2Cl)cc1 (configuration not stated)
active: [7] 129 µM
inactive: [1] | [2] | [3] | [4] | [6] | [7] | [19] | [9] | [10] | [11] | [12] | [13] | [20] | [14] | [15] | [16] | [18]

CC(C)(C)c1ccc(CSc2cnn(C(C)(C)C)c(=O)c2Cl)cc1
active: [1] 16.1 µM | [4] 2.58 µM | [9] 16.1 µM | [10] 8.33 µM
not listed: [5] | [8] | [17] | [20]
inactive: all other assays above

O=C(Nc1ccccc1)Nc1ccnc(Cl)c1
active: [1] 69.9 µM | [4] 84.3 µM | [5] 84.5 µM | [9] 37.2 µM | [10] 53.8 µM | [12] 3.46 µM
not listed: [8] | [17] | [19] | [20]
inactive: all other assays above

Cc1c(F)c(F)c(COC(=O)C2C(/C=C(\Cl)C(F)(F)F)C2(C)C)c(F)c1F (configuration not stated)
not listed: [8] | [17] | [19] | [20]
inactive: all other assays above

C=CC1(C)OC(=O)N(c2cc(Cl)cc(Cl)c2)C1=O (configuration not stated)
not listed: [17] | [19] | [20]
inactive: all other assays above

CNC(=O)ON=CC(C)(C)SC
not listed: [8] | [17] | [19] | [20]
inactive: all other assays above

OC(c1ccc(Cl)cc1)(c1cncnc1)c1ccccc1Cl (configuration not stated)
active: [4] 108 µM | [6] 91.1 µM | [7] 31.5 µM | [10] 10.4 µM | [20] 167 µM
not listed: [5] | [17]
inactive: all other assays above

CC(C)Oc1cc(-n2nc(C(C)(C)C)oc2=O)c(Cl)cc1Cl
active: [4] 50.8 µM | [10] 58.9 µM | [11] 82.2 µM | [13] 42.6 µM
not listed: [5] | [17] | [20]
inactive: all other assays above

O=C(O)c1nc(Cl)ccc1Cl
not listed: [8] | [17] | [19]
inactive: all other assays above

CO/C=C(/C(=O)OC)c1ccccc1Oc1cc(Oc2ccccc2C#N)ncn1
active: [1] 39.3 µM and 692 nM | [4] 16.2 µM and 36.5 µM | [7] 21.2 µM | [9] 21 µM and 3.09 µM and 5.96 µM | [11] 53.2 µM and 42.2 µM | [12] 164 µM | [13] 13.9 µM and 24.7 µM and 31 µM | [15] 36 µM | [18] 1.68 µM and 3.44 µM
inactive: [1] | [2] | [3] | [4] | [5] | [6] | [7] | [19] | [9] | [11] | [12] | [13] | [20] | [14] | [15] | [16] | [18]

N#Cc1nn(-c2c(Cl)cc(C(F)(F)F)cc2Cl)c(N)c1S(=O)C(F)(F)F (configuration not stated)
active: [1] 50.9 µM | [4] 96.2 µM | [5] 87.2 µM | [6] 100 µM | [9] 19.9 µM | [10] 63.1 µM | [11] 34.9 µM | [20] 179 µM | [14] 107 µM | [15] 105 µM
inactive: [2] | [3] | [7] | [12] | [13] | [16] | [17] | [18]

CCOP(=S)(OCC)SCn1c(=O)oc2cc(Cl)ccc21
active: [9] 85 µM | [10] 61.4 µM
not listed: [20]
inactive: all other assays above
